Shiga inhibitor: inhibitors of Shiga toxin in Vero cells | Vero cells, Shiga toxin protein synthesis inhibition reporter | inhibition, % at 38.7 µM | hit rate 9.2% among 290,000 | AID 2315; in the data active = inhibition mostly above about 28%, no sharp cut-off; inactive = mostly below about 43%; note: 0% is about no effect
Pf growth 96h: inhibits malaria parasite growth, 96 h | P. falciparum luciferase reporter growth, 96 h | Potency, µM (highest dose often 28.7 µM), for inactives: at the top dose activity change, negative = inhibition, most hits filed as inhibitors | hit rate 6.9% among 320,000 | AID 504834; note: potency is the fitted concentration of half-maximal effect; % is set by controls: 0 for no effect and ±100 for the full control effect
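Two-generation exposure (96 h) targets delayed-death phenotype. Reporter parasites carrying integrated firefly luciferase, in red cells at 2% hematocrit and 0.05% parasitemia final, kept at 37 C, 5% CO2; luminescence loss indicates inhibition.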
Pf growth 48h: P. falciparum growth inhibition at 48 hours (one generation) | Potency, µM (top dose mostly 28.7 µM), inactives show top-dose activity change, negative = inhibition, actives largely listed as inhibitors | hit rate 5.9% among 310,000 | P. falciparum luciferase growth in erythrocytes, 48 h | AID 504832; note: potency is the fitted concentration of half-maximal effect; % is set by controls: 0 for no effect and ±100 for the full control effect
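Luciferase-expressing P. falciparum in infected erythrocytes (2% hematocrit, 0.1% parasitemia final) in RPMI 1640/0.5% Albumax were exposed to compound for 48 hours at 37 C, 5% CO2; growth read as luminescence.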
Marburg entry inh: Marburg virus entry inhibition | Marburg virus pseudotyped entry inhibition, cell reporter | Potency, µM (doses to about 37.8 µM), inactives show at the top dose activity change, negative = inhibition, most hits filed as inhibitors | hit rate 1.8% among 300,000 | AID 540276; calls by dose curve; tested in HEK293 cells; note: potency is the fitted concentration of half-maximal effect; % is set by controls: 0 for no effect and ±100 for the full control effect
LASV entry inh: Lassa virus entry inhibition; hit rate 1.2% among 300,000; AID 540256; Lassa virus pseudotype entry inhibition, cell reporter; Potency, µM (top dose mostly 37.9 µM), for the others: at the highest dose activity change, negative = inhibition, hits mostly inhibitors; calls by dose curve; tested in HEK293 cells; note: potency is the fitted concentration of half-maximal effect; % is set by controls: 0 for no effect and ±100 for the full control effect; nearly all actives have a fitted effect of over 50% in size
Cycloheximide cs: counter-screen for Shiga toxin inhibitors: cycloheximide protein synthesis inhibition; cell reporter, cycloheximide protein synthesis inhibition counterscreen; max response, %; hit rate 12% among 300,000; in the data active = max response mostly above about 13%, no sharp cut-off; inactive = mostly below about 14%; note: read at 38.3 µM for the half of the compounds with a filed dose; 0% is about no effect
Starred values were filed as active, the others as inactive; ? = inconclusive; / = not tested or not shown; ! = not confirmed by another sample; [ ] = remark or other dose. Only some compounds are listed: those with a hit (about 19% of all), similar ones and a draw of the others. Unless noted, calls come from the whole dose curve; as a rule, active = well fitted inhibition curve with a large enough effect; inconclusive = small, poorly fitted or top-dose-only effect, or another doubt; inactive = no such curve, though single readings can be large or run the other way.

SMILES | Shiga inhibitor | Pf growth 96h | Pf growth 48h | Marburg entry inh | LASV entry inh | Cycloheximide cs
Cc1cccc(C(=O)Nc2c(C#N)c(C)c(C)n2Cc2ccccc2)c1 | -2.2 | ? | ? | -18.9% | 6.5% | -1.7
Cc1ccc(S(=O)(=O)c2c(C)cc(C)nc2Oc2cccc(C(F)(F)F)c2)cc1 | -5.5 | ? | ? | ? | ? | 10.3
S=c1[nH]nc(-c2cc(-c3ccco3)[nH]n2)n1-c1ccccc1 | -10.8 | -4.1% | -1.3% | ? | -4.2% | -6.1
O=C(/C=C/c1cn(CC(O)CN2CCCCC2)c2ccccc12)c1ccccc1 (stereo unspecified) | 19.8 | ? | 13.1µM* | ? | ? | 11.9
CCOC(=O)C1=C(C)N=c2s/c(=C/c3ccc(OCC(=O)O)c(OC)c3)c(=O)n2C1c1ccc(Cl)cc1 (stereo unspecified) | / | / | / | -3.7% | 16.2% | /
C=CCN(CC=C)CCOc1ccccc1 | -10.9 | 34.3% | 1.2% | 16.2% | 12.4% | -2.6
Cc1ccc(Nc2nc(N)nc(CN3CCN(Cc4ccc5c(c4)OCO5)CC3)n2)cc1C | -4.8 | 21.8% | ? | ? | -15.4% | -0.5
COc1ccc(C(=O)NC(=S)Nc2ccc(N3CCCC3)cc2)cc1 | 6.6 | 47.1%[5.75 µM] | 2.6%[5.75 µM] | -0.2%[46.1 µM] | ? | 16.4*
c1ccc(-c2ccc(-c3nc(-c4ccncc4)no3)cc2)cc1 | 82.0 | -27.3% | / | ? | ? | 34.8*
c1ccc(OCc2nn3c(-c4ccncc4)nnc3s2)cc1 | -10.7 | ? | 32.3% | -27.0% | -18.6% | 10.3
COc1ccccc1OCCCn1cc(C(=O)c2ccco2)c2ccccc21 | 143.4* | 17.3%[5.75 µM] | ? | -8.3% | ? | 34.6*
COc1ccccc1N1CCN(C(=O)CSc2nc3ccccc3o2)CC1 | 110.5* | / | 57.1% | ? | 11.0% | 40.5*
Cc1cc(C)n(-c2ccc(C(=O)Nc3ccc(S(=O)(=O)NCc4ccco4)cc3)cc2)n1 | 29.4 | 29.5% | 13.1µM* | 12.6µM*! | ? | 22.2*
Cc1ccc(C)c(NC(=S)N/N=C2/CCCCc3ccccc32)c1 | 10.9 | 4.15µM* | 8.28µM* | ? | ? | 6.7
NC(=O)C1CCN(c2nc(-c3ccccc3Cl)cs2)CC1 | / | 6.2% | ? | / | / | /
CC(=O)c1ccccc1NC(=O)CN1C(=O)CS/C1=C\c1nc(-c2ccc(C)cc2)cs1 | -1.1 | 3.7% | -16.4% | 16.6%[46.1 µM] | -1.3% | 0.3
COc1ccc(CC(NC(C)=O)C(=O)N2CCN(C(=O)Nc3ccc(Cl)cc3)CC2)cc1OC (stereo unspecified) | 43.8 | 0.8% | 10.2% | 4.5% | 2.8% | 14.4*
COc1ccccc1CNc1nc2nc(C)c(C)c(=O)n2[nH]1 | -2.2 | 4.0% | 15.1% | 4.3% | -0.7% | 3.4
CCc1ccc2[nH]c(=O)c(CN(CCN(C)C)C(=S)NCc3ccco3)cc2c1 | -12.1 | 10.3% | ? | ? | -5.2% | 3.2
CN1CCN(c2ccc(-c3ccnn3C(=O)Nc3ccccc3)cc2)CC1 | 83.2 | 131.9% | 122.1% | 1.5% | -27.5% | 40.9*
Cc1ccc(/C=C2\SC(N)=NC2=O)s1 | 12.5 | 10.1% | 35.9% | 12.1% | 1.1% | 15.3
O=S(=O)(NCC1CCCO1)c1ccc(-c2ccc(Cl)cc2)cc1 (stereo unspecified) | 20.4 | 41.7% | 0.0% | ? | ? | 17.2*

Screening results as filed in PubChem.
